The results in this text go back to PMC10668032, “Altered binding affinity of SIX1-Q177R correlates with enhanced WNT5A and WNT pathway effector expression in Wilms tumor”.

Whole data set: some 33,000 sequences, median “e-score” near -0.053, cut for the highest 2% near 0.38. For the sample, the highest values were picked, then their nearest neighbours and some sequences at random.

The target of this assay is T1, SIX1 homeodomain (reference allele) (human, UniProt Q15475 108-198).
T1 sequence: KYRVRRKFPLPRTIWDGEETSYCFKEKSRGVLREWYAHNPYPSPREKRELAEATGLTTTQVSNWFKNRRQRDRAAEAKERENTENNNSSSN
The assay is described as follows: universal protein binding microarray; Universal all-10-mer PBM (8x60K, AMADID 030236), 300 nM GST-tagged protein, Alexa Fluor 488 anti-GST; buffer, salt, pH and temperature not stated (as in Berger); high values mean tight binding. The conditions noted are these: protein: ivt; tags: N-terminal GST; dsDNA, one strand shown. The method in brief: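 Binding was expressed as 8-mer E-scores calculated with the Universal PBM Analysis Suite. The GST-tagged homeodomains, made by in vitro transcription/translation, were applied in duplicate at 300 nM final concentration to universal 'all 10-mer' protein binding microarrays (8×60K format).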
TATACGCA: the binding signal came to 0.304 ± 0.0184 E-score. The same measure for ATCATATG: 0.281 ± 0.0284 E-score; for ATACCGAC: 0.341 ± 0.0139 E-score. For the sequence TGATCGCA, the binding signal amounted to 0.171 ± 0.0248 E-score. Next, AGATAACG: 0.191 ± 0.042 E-score; CCGGGATC: 0.375 ± 0.0348 E-score. Next, ATGATCAT: 0.246 ± 0.029 E-score; AGTTATCG: 0.19 ± 0.0243 E-score; GTATCCGA: 0.426 ± 0.0105 E-score.

AAACCCGA: the binding signal was 0.165 ± 0.0599 E-score. Next, ACCATCCG: 0.23 ± 0.0704 E-score. The same measure for ACGTCTCA: 0.322 ± 0.0324 E-score; for GAGTAGAC: 0.214 ± 0.0128 E-score; for CAATACGC: 0.198 ± 0.00389 E-score.

On to ATACCTAA, for which the binding signal is 0.273 ± 0.0487 E-score. As for AATACATA, the binding signal was found to be 0.242 ± 0.0372 E-score. Next, ATACGGTC: 0.256 ± 0.0328 E-score. Next, TATTATCA: 0.187 ± 0.0898 E-score. Take CTTACACC: the binding signal came out at 0.203 ± 0.0268 E-score. In the case of ATATGATC, the binding signal is 0.378 ± 0.0179 E-score. Next, ATCTGTAC: 0.221 ± 0.0203 E-score. Next, CTCGTATC: 0.367 ± 0.0253 E-score. Turning to CCCTCTCA, the binding signal turned out to be 0.17 ± 0.048 E-score. For AGATACCG, the binding signal worked out at 0.37 ± 0.00507 E-score.

Take ACCGGATA: the binding signal is 0.364 ± 0.00187 E-score. The same measure for CCGATCAC: 0.346 ± 0.0289 E-score; for TAAGATCA: 0.293 ± 0.0543 E-score. Turning to GACACGGA, the binding signal came out at 0.196 ± 0.00735 E-score. Turning to CGGATAGC, the binding signal came to 0.382 ± 0.00849 E-score. Next, ATACGAAG: 0.199 ± 0.0115 E-score; ATCTCACA: 0.293 ± 0.0554 E-score. The same measure for ACATATGA: 0.166 ± 0.0311 E-score; for ATTAAACC: 0.174 ± 0.0609 E-score.

Regarding CCTAGATC, the binding signal was 0.228 ± 0.0313 E-score. For the sequence CGACACCC, the binding signal worked out at 0.439 ± 0.0379 E-score.

GACGGATA: the binding signal is 0.35 ± 0.0364 E-score.

Turning to GATTATAC, the binding signal came to 0.34 ± 0.0371 E-score. The same measure for ATCCGTAG: 0.225 ± 0.00492 E-score; for ATGGGATA: 0.36 ± 0.00494 E-score; for CATGAGAC: 0.296 ± 0.000976 E-score.

As to GATCTGAC, the binding signal was determined as 0.238 ± 0.00706 E-score. The same measure for CAATACTC: 0.297 ± 0.043 E-score; for GATCGATA: 0.408 ± 0.0108 E-score; for AGATACAC: 0.3801 ± 0.00099 E-score. Consider GAGTAATA, for which the binding signal was 0.204 ± 0.00279 E-score. ATCCGCCC: the binding signal was determined as 0.373 ± 0.0127 E-score. Consider CACCTATC, for which the binding signal is 0.266 ± 0.0455 E-score. The same measure for AATTGTGA: 0.185 ± 0.0272 E-score; for AGGAATAC: 0.2106 ± 0.00182 E-score; for CGGCTCAC: 0.174 ± 0.0262 E-score. Regarding TAATCCTA, the binding signal was found to be 0.215 ± 0.0252 E-score. Next, ATCCAAGA: 0.155 ± 0.0124 E-score; CATATGAG: 0.19 ± 0.0156 E-score. The same measure for CGATCCAC: 0.375 ± 0.0695 E-score; for CGTATCAG: 0.465 ± 0.00812 E-score; for TATCCACA: 0.326 ± 0.0288 E-score. For the sequence AGATCTCA, the binding signal was determined as 0.262 ± 0.0503 E-score. The same measure for GCTGATCC: 0.425 ± 0.0138 E-score; for GCGGATCC: 0.348 ± 0.0564 E-score; for ATCCCGAT: 0.378 ± 0.0289 E-score. Turning to ATACACAC, the binding signal worked out at 0.249 ± 0.0542 E-score. The same measure for CGGTATTA: 0.368 ± 0.031 E-score; for ATGGGATC: 0.368 ± 0.0389 E-score. The same measure for AAGGGATC: 0.377 ± 0.0133 E-score. Next, AGATATAC: 0.38 ± 0.0393 E-score; ATGATATC: 0.476 ± 0.0196 E-score; CTCAAGGA: 0.164 ± 0.0491 E-score.

On to CCCTTCTC, for which the binding signal was determined as 0.274 ± 0.0318 E-score. In the case of CGATCTCC, the binding signal came out at 0.31 ± 0.00569 E-score.

ATGTGATA: the binding signal came to 0.392 ± 0.0638 E-score. Next, ATCGATCC: 0.389 ± 0.0532 E-score; CATCTCAG: 0.227 ± 0.014 E-score.

With CCGGTATA, the binding signal came out at 0.343 ± 0.0129 E-score. The same measure for AGCCAGAT: 0.176 ± 0.0223 E-score; for AATGGGAT: 0.213 ± 0.0227 E-score. With GATCATAC, the binding signal amounted to 0.3778 ± 0.00307 E-score. The same measure for GCGACCGA: 0.151 ± 0.024 E-score; for CGTATAGC: 0.185 ± 0.0242 E-score. Next, GGATAGAC: 0.151 ± 0.00296 E-score; TATTGGCA: 0.223 ± 0.0277 E-score. The same measure for AATACTGC: 0.162 ± 0.0355 E-score.

With ATACCTTG, the binding signal came to 0.335 ± 0.0223 E-score.

Turning to GCAATATA, the binding signal is 0.16 ± 0.0581 E-score. The same measure for TATAACAA: 0.2242 ± 0.00053 E-score; for CGTGATAG: 0.244 ± 0.00391 E-score. GACGACAC: the binding signal is 0.164 ± 0.00255 E-score. Next, CCCGTGTC: 0.255 ± 0.0128 E-score; CGGCTCGA: 0.15 ± 0.146 E-score.
